ERK EGF block: inhibitors of EGF-stimulated ERK signaling pathway; Potency, µM (series often up to 11.5 µM), for inactives: at the top dose activity change, negative = inhibition, usual class: inhibitors; AID 1454; 130,000 tested, 0.41% active; HEK293-V1b, EGF-stimulated phospho-ERK AlphaScreen; active = well fitted inhibition curve with a large enough effect;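 note: plate controls were stimulated vehicle wells for no effect and unstimulated vehicle basal for full effect; nearly all actives have a fitted effect of over 55% in size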
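HEK293 cells stably expressing V1b receptor, serum-reduced (1% FBS) overnight, pretreated 30 min with compound, then stimulated 5 min with 25 nM EGF; phospho-ERK detected by AlphaScreen SureFire. AC50 from Hill fits, normalized to DMSO and EGF.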
* = called active by the depositor; ! = not active in a repeat; [ ] = remark or other dose. Only a selection was taken, and hits are over-represented in it overall. Potency is the fitted concentration of half-maximal effect.

SMILES	ERK EGF block
Cc1cccc(-c2n[nH]c(=S)n2/N=C/c2ccc(C)s2)c1	-6.9%
Cc1ccc(C2=NN(C(=O)CN3C(=O)c4ccccc4S3(=O)=O)C(c3ccco3)C2)cc1 (centres undefined)	2.5%
CN1/C(=C/C=C(C#N)C#N)C(C)(C)c2ccccc21	-2.9%
Cc1nn(C(CC(=O)O)C(=O)O)c(C)c1Br (centres undefined)	0.0%
COc1ccc(OCC(O)CN2CCN(c3ncccn3)CC2)cc1 (centres undefined)	5.2%
CCN(CC)CCCNC(=O)c1cc2c(Cl)nc3ccccc3c2s1	-11.2%
Cc1cccc(NC(=O)CSc2nnc(-c3n[nH]c4ccccc34)o2)c1	2.6%
CCOC(=O)Cc1cc(=O)n2[nH]cc(-c3cccc(Br)c3)c2n1	2.8%
COC1=C(Nc2ccccc2OC)C(=O)c2ccccc2C1=O	14.1µM*
CCn1c(=N)n(CC(O)c2cccs2)c2ccccc21 (centres undefined)	41.0%
O=C(NCCc1cccs1)C1CC(c2cccc(F)c2)=NO1 (centres undefined)	-4.0%[57.5 µM]
CC(=O)Nc1ccc(C)c(NS(=O)(=O)c2cccc(C(F)(F)F)c2)c1	-2.8%[57.5 µM]
Fc1cccc(Nc2ncnc3[nH]ncc23)c1	25.1µM*
O=C(NNC(=S)NC1CCCCC1)c1sc2ccccc2c1Cl	2.3%
CCOC1=NN(c2ccccc2)C(=O)/C1=C\N(C)C	-2.5%
CC(=O)N1CCCc2cc(S(=O)(=O)NC(C(=O)NC3CCCCC3)C(C)C)ccc21 (centres undefined)	-6.0%
COc1ccc(-c2cc(C(=O)NN)[nH]n2)cc1OC	-2.3%
Cc1cccc(C)c1NC(=O)C(=O)c1cn(C)c2ccccc12	-2.2%
CCN(CC)S(=O)(=O)c1cccc(C(=O)c2c(C)cc3ccccn23)c1	2.6%
Cc1cccc(CNc2ncnc3ccc(-c4c(C)noc4C)cc23)c1	10.0%
COc1cccc2c1C(=O)c1c(O)c3c(c(O)c1C2=O)C[C@@](O)(C(=O)CO)C[C@@H]3O[C@H]1C[C@H](N)[C@H](O)[C@H](C)O1	28.2µM*
O=c1ccc2[n+]([O-])c3ccc(O)cc3oc-2c1	15.8µM*
O=C(COc1ccc(Cl)cc1Cl)NC(=S)Nc1ccc(CN2CCOCC2)cc1	20µM*
Oc1cc2c(cc1O)C1c3ccc(O)c(O)c3OCC1(O)C2 (centres undefined)	11.2µM*!
Cc1onc(-c2ccccc2)c1C(=O)N/N=C/C=C/c1ccccc1	17.8µM*
SMILES	ERK EGF block
Cc1cc(C)nc(NC(N)=NC(C)c2ccccc2)n1 (centres undefined)	9.3%
NC(=O)Cc1nc2scc(-c3ccccc3)c2c(=O)[nH]1	-3.4%
COc1ccc2c(c1O)C(=O)c1ccccc1C2=O	-7.7%[57.5 µM]
CCn1c(=O)c(C(=O)Nc2ccsc2C(=O)OC)c(O)c2ccccc21	8.8%
O=C(Cc1csc(NC(=O)c2ccc(F)cc2)n1)NO	-4.2%
COCCCNC(=S)NNC(=O)Cn1nc(C)c(Br)c1C	-1.2%
CCN1C(=O)/C(=C2\Sc3ccccc3N2CC)OC1=S	13.4%
Cc1ccc(CN=c2c([N+](=O)[O-])nn(-c3ccc4c(c3)OCCO4)n2O)cc1	8.9%
O=C(OCCNc1ccc(C(F)(F)F)cc1[N+](=O)[O-])c1cc2ccccc2oc1=O	-6.7%[57.5 µM]
O=C(NNC(=O)c1cc(-c2ccccc2)nn1-c1ccccc1)c1ccccc1	-5.1%
COc1ccc(Nc2ccnc(Nc3ccc(OC)cc3)n2)cc1	35.5µM*
CC(=O)Nc1cccc(-c2csc(Nc3ccc(Cl)cn3)n2)c1	28.2µM*
CN1CCCC(OC(=O)c2cccc(S(=O)(=O)N3CCCCCC3)c2)C1 (centres undefined)	-15.7%[57.5 µM]
C=CCOC(=O)C1=C(C)NC(C)=C(C(=O)OCC=C)C1c1ccco1	3.0%[57.5 µM]
COc1ccc(N2CCC(CNC(=S)Nc3ccc(C)cc3C)C2)cc1 (centres undefined)	14.1µM*
COc1ccc(Nc2ncnc3c2cnn3-c2cccc(C)c2)cc1OC	-8.5%[57.5 µM]
COCCCNC(=O)c1cc2cc(Br)ccc2oc1=O	5.5%
CN(CCCNC(=O)c1cc2c(Cl)nc3ccccc3c2s1)Cc1ccccc1	25.1µM*
c1csc(-c2ccnc3ncnn23)c1	-2.9%
CC(=O)Nc1ccc(C(=O)OCC(=O)/C(C#N)=C(\C)N)cc1	25.9%
CC(C)c1cc(C(=O)O)c2cnn(C(C)C)c2n1	1.0%[57.5 µM]
C=CCN1C(=O)S/C(=C/c2ccsc2)C1=O	1.5%
Cc1ccc(S(=O)(=O)/N=C/c2ccc(N(C)C)cc2)cc1	-0.5%
CCCC(=O)OCC(=O)Nc1ccc(N=Nc2ccccc2)cc1	-3.3%
CC(Nc1n[nH]c(=O)[nH]c1=O)C(=O)N/N=C/c1ccccc1 (centres undefined)	13.1%[57.5 µM]
SMILES	ERK EGF block
COc1ccc2nc(N=Nc3ccc(O)c4ccccc34)sc2c1	7.08µM*
CC(/C=C/c1ccccc1)=N\NC(=O)c1cc(C)nc2ccccc12	4.5%[57.5 µM]
COC(=O)c1ccccc1S(=O)c1snnc1C (centres undefined)	-5.5%
O=C(O)c1cccc(N/N=C/c2cc(Br)cc(Br)c2O)c1	-3.2%
Cc1ccc(NC(=O)n2ccc(-c3ccc(-n4ccnc4)cc3)n2)cc1	-1.6%
COC(=O)c1cc(Sc2c(Cl)cccc2Cl)ccn1	-15.3%
CCN1/C(=C2\OC(=S)N(C)C2=O)C=Cc2ccccc21	-2.4%
CCCn1c(SCC(=O)N2c3ccccc3CC2C)nnc1-c1ccco1 (centres undefined)	-0.5%
COC(=O)c1ccc2c(c1)NC(=O)C(N(CC(C)C)CC(C)C)S2 (centres undefined)	-8.6%[57.5 µM]
CC1C/C(=N/Nc2ccc([N+](=O)[O-])cc2[N+](=O)[O-])CC(C)(C)C1 (centres undefined)	12.6µM*
CCOc1ccc(NC(=S)N2CCn3c(nc4ccccc43)C2)cc1	2.7%
COc1ccccc1-c1cncnc1NCc1cccc(C)c1	23.1%
CC1=NN(c2ccccc2)C(=O)/C1=C/c1c(O)n(-c2ccc(F)cc2)[nH]c1=O	-0.3%
COc1ccc(/C=C/C(=O)c2cc(Cl)ccc2O)c(OC)c1	2.2%[57.5 µM]
COc1ccc(N2CCC(CNC(=O)Nc3ccc(C)c(C)c3)C2)cc1 (centres undefined)	3.3%
CC(=O)N1Cc2ccccc2C(C)CC12CCCC2 (centres undefined)	2.9%
CCOc1ccc(Nc2ncnc3ccc([N+](=O)[O-])cc23)cc1	-6.7%
O=C(N/N=C/c1cn(-c2ccccc2)nc1-c1cc2ccccc2o1)c1cccnc1	7.08µM*
C=CCN1C(=O)S/C(=C\c2ccc3c(c2)n(C)c(=O)n3C)C1=O	-1.5%
N#C/C(=C\c1ccc(-c2ccccc2[N+](=O)[O-])o1)C(N)=O	-3.7%[57.5 µM]
CCOC(=O)c1ccc2c(c1)n(CCCS(=O)(=O)[O-])c(/C=C/c1ccc(Cl)cc1)[n+]2CC	12.3%[57.5 µM]
CCOC(=O)/C(C#N)=C/C=C1\C=Cc2ccccc2N1CC	15.8µM*
CCCCCNC(=O)c1ccc2c(=O)n(CCCOCC)c(=S)[nH]c2c1	-0.6%
COc1cccc(-c2oc3ccccc3c(=O)c2O)c1	15.8%
Cc1nc2ccc(S(=O)(=O)Nc3ccc(-c4nc5cccnc5s4)cc3)cc2s1	-11.2%
COc1ccc(OCC(Cn2cnc3ccccc32)OC(C)=O)cc1 (centres undefined)	-2.6%
Cc1ccc(N=CC2=C(O)CC(c3ccccc3Cl)CC2=O)cc1 (centres undefined)	20µM*

Screens: PubChem BioAssay, National Center for Advancing Translational Sciences (NCATS)
